Molecules are shown by their SMILES. Inconclusive results are not listed. Activity calls are given as the source filed them. Unless noted, calls follow the shape of the dose curve; as a rule, active = well fitted curve in the direction sought with a large enough effect; inconclusive = small, poorly fitted or top-dose-only effect, or another doubt; inactive = no such curve, though single readings can be large; an effect the other way counts as inactive or inconclusive. Where only a bound is given, the exact number is not on record here.

Experiment [1] has as its target Lysosomal acid glucosylceramidase (Homo sapiens) (UniProt P04062). The experiment is described as follows: Glucocerebrosidase-p2 (AID 348; in the data active = potency below about 10 µM; also: potency is read from the fitted curve at half-maximal effect). Particulars: purified GBA, blue fluorogenic substrate, 40 min. Put shortly:
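Compounds titrated from 0.6 nM upwards against 0.2 nM enzyme in pH 5.9 citric acid/KH2PO4, taurocholate, tween-20; blue fluorogenic substrate 80 uM, 40 min room temperature, stopped and read Ex 365/Em 440 for AC50.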

Experiment [2] is described as follows: AP1 Signaling Pathway (AID 357; active = well fitted curve in either direction with a large enough effect, not every such curve was filed as active;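 also: ME-180 reporter cells stimulated with EGF at its EC50 level; % is scaled to controls: 0 for no effect and ±100 for the full control effect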). The following applies: ME-180 AP-1-bla reporter, EGF-induced, beta-lactamase ratio, 5 h; at 7.69 µM (top of the series) unless noted. Put shortly:
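A ratiometric CCF4 readout (405 nm excitation; 460 and 530 nm emission) quantified AP-1-driven beta-lactamase in ME-180 cells after 5 h with compound and EC50 EGF; AC50 values were derived for activators and inhibitors.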

For experiment [3], the target named is Cytochrome P450 1A2 (Homo sapiens) (UniProt P05177). Kind of experiment: p450-cyp1a2 (AID 410; calls by dose curve; also: potency is read from the fitted curve at half-maximal effect). Particulars: recombinant CYP1A2, luciferin-ME demethylation, luminescence; series mostly up to 57 µM. Put shortly: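 Inhibition was calculated relative to 57 uM furafylline (full inhibition). The reaction used human CYP1A2 at 20nM with Luciferin-ME at its Km, 100uM, driven by an NADPH-regenerating system for 60 min at room temperature.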

A short description of experiment [4]: NFAT Signaling Pathway (AID 444; active = well fitted curve in either direction with a large enough effect, not every such curve was filed as active;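 also: carbachol stimulus at about its EC50 of 1 µM final; % is scaled to controls: 0 for no effect and ±100 for the full control effect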). Particulars: Jurkat NFAT-bla M1, carbachol, beta-lactamase ratio, 5 h; at 7.69 µM (top of the series) unless noted. The gist of the method: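 Jurkat cells with NFAT-driven β-lactamase reporter and co-expressed M1 receptor, stimulated with carbachol (final 1 uM, ~EC50), compound titration, 5 h at 37 °C. CCF4 loaded 1 h at RT; 460/530 nm ratio gave %activity and AC50.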

Experiment [5] can be described thus: Stat Signaling Pathway (AID 446; active = well fitted curve in either direction with a large enough effect, not every such curve was filed as active;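 also: ME-180 cervical cancer cells given 40 pM IL-6 alongside compound; SIE-controlled beta-lactamase reporter measured as 460/530 nm FRET emission ratio; % is scaled to controls: 0 for no effect and ±100 for the full control effect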). The following applies: ME-180 SIE beta-lactamase reporter, IL-6 stimulated, 5 h; at 7.69 µM (top of the series) unless noted. The gist of the method: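 ME-180 cells carrying a SIE-driven beta-lactamase reporter are stimulated with 40 pM IL-6 for 5 h at 37C in the presence of compound. The 460/530 nm FRET substrate ratio is read after 2.5 h at RT. Data are normalised to 300 pM IL-6 and to 125 nM JAK inhibitor controls.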

The target of experiment [6] is Glucocorticoid receptor (Homo sapiens) (UniProt P04150). Kind of experiment: GR-GFP Redistribution (AID 450;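 active = compounds whose dose series gives a full or clear partial fitted curve of increased nuclear translocation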; also: potency is read from the fitted curve at half-maximal effect). Particulars: U2OS GR-GFP nuclear translocation, laser cytometry, 2 h.
For experiment [7] the target is unchanged. The experiment is described as follows: GR-EFC Redistribution (AID 451; calls by dose curve; also: potency is read from the fitted curve at half-maximal effect). The following applies: CHO-K1 GR-EFC translocation, beta-gal luminescence, 2 h. Put shortly: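 CHO-K1 cells expressing nuclear EA and GR-ED fragments of b-gal; compounds titrated up to 46 uM final, 2 h at 37 C. GR nuclear translocation read as complemented b-gal luminescence after 1 h RT detection.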

Experiment [8] addresses Mitogen-activated protein kinase 10 (Mus musculus) (UniProt Q61831). Kind of experiment: JNK3 AlphaScreen Assay (AID 530; active = well fitted curve in either direction with a large enough effect, not every such curve was filed as active;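 also: kinase came from lysate of stimulated human HepG2 cells; signal reports phosphorylation of biotinylated GST-cJun 1-79 at Ser73 with 10 µM ATP; % is scaled to controls: 0 for no effect and ±100 for the full control effect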). Particulars: JNK3 lysate, c-Jun phosphorylation; series mostly up to 57.1 µM. Put shortly: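 qHTS format: compounds tested as titrations against IL-1beta/TNF-alpha-activated HepG2 lysate JNK3 with biotin-GST-cJun substrate and 10 uM ATP at room temperature. Loss of anti-phospho-cJun AlphaScreen signal indicates inhibition.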
In general terms: Alpha assays give light when donor and acceptor beads are brought close together.

Experiment [9] has as its target 3',5'-cyclic-AMP phosphodiesterase 4B (Homo sapiens) (UniProt Q07343). Kind of experiment: qHTS Assay for Inhibitors of PDE-IV (AID 607; active = well fitted activation curve with a large enough effect in the main read-out, with a control signal flat, not every such curve was filed as active; also: % of control where 0% means no effect). Particulars: HEK293 ACTOne CNG channel cells, membrane potential fluorescence; series mostly up to 22.9 µM. The gist of the method: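 HEK293 ACTOne cells with CNG channel (1000/well), endogenous PDE4; membrane potential dye, compounds up to 22.9 uM final. Fluorescence Ex 535/Em 590; RO 20-1724 (100 uM final) as reference.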
In general terms: In qHTS, concentration-response curves come from the screen itself.

Experiment [10] deals with Cytochrome P450 3A4 (Homo sapiens) (UniProt P08684). The experiment is described as follows: qHTS Assay for Activators of Cytochrome P450 3A4 (AID 885). Also: nearly all actives have a fitted effect of over 65% in size. The following applies: recombinant CYP3A4, Luciferin-PPXE luminescence, 60 min; series mostly up to 57.1 µM. The gist of the method:
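Human CYP3A4 (20 nM) with Luciferin-PPXE at 25 uM (its KM) in 200 mM KPO4; 10 min compound preincubation, then NADPH regeneration and 60 min reaction at RT. Luciferin read by luminescence; normalized to 57 uM ketoconazole full inhibition.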

A short description of experiment [11]: Confirmation and Secondary Assay for Modulators of Hemoglobin Beta Chain Splicing at IVS2 654 locus (AID 910).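 Also: HeLa cells stably carrying EGFP split by mutant beta-globin IVS2-654 intron; % of control where 0% means no effect.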 The following applies: HeLa EGFP-654 splicing reporter, GFP fluorescence, 48 h; series mostly up to 38.3 µM. The gist of the method:
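HeLa cells stably expressing EGFP interrupted by β-globin IVS2-654 intron, seeded overnight in Opti-MEM/2% FCS, then treated 2 days at 37 °C. Restored splicing read as total peak GFP intensity per well by laser scanning cytometry (488 nm excitation, 500–520 nm emission); 500 nM antisense PNA as control.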

Experiment [12] is described as follows: Confirmation and Secondary Assay for Modulators of Hemoglobin Beta Chain Splicing at IVS2 705 locus (AID 930).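 Also: HeLa cells stably expressing the EGFP-705 splicing reporter; % of control where 0% means no effect.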 The following applies: HeLa EGFP-705 splicing reporter, GFP fluorescence, 48 h; series mostly up to 38.3 µM. Put shortly: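 Splice-correction reporter: EGFP cDNA split by beta-globin intron 2 bearing the 705 mutation, stably in HeLa. Compound incubation 2 days, 37C; fluorescent objects 5-250 µm summed per well.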

Experiment [13] is described as follows: qHTS Assay for Lipid Storage Modulators (AID 1519; calls by dose curve). The following applies: Drosophila S3 cells, BODIPY lipid droplet/cell ratio, laser cytometry, cells loaded with oleic acid; for activity change, negative = inhibition: at 57.5 µM (top of the series). Put shortly: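 Cells seeded at 5,000 per well were treated with compounds over a concentration series and loaded with oleic acid (400 uM, as added). Lipid droplet fluorescence (488 nm excitation, 500-530 nm channel) was read by laser-scanning cytometry and normalized to 20 uM Triacsin C.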

Experiment [14] deals with Ubiquitin carboxyl-terminal hydrolase 1 (Homo sapiens) (UniProt O94782). Kind of experiment: Inhibitors of USP1/UAF1: Pilot qHTS (AID 504865).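 Also: rhodamine fluorescence freed from ubiquitin-rhodamine substrate followed over time; top concentration of the series differs between compounds; % is scaled to controls: 0 for no effect and ±100 for the full control effect; nearly all actives have a fitted effect of over 35% in size.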 Particulars: purified USP1/UAF1, Ub-rhodamine cleavage fluorescence; series mostly up to 54.9 µM. The gist of the method: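 1nM USP1/UAF1 + cpd, 15 min RT; start w/ Ub-Rho 150nM final; kinetic FL 480/540 nm, 6 reads q60 s. Buffer 50mM HEPES pH 7.8, 0.5mM EDTA, 1mM TCEP, 0.01% Tween-20, 0.1 mg/ml BSA.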

Experiment [15] can be described thus: Primary qHTS for small molecule stabilizers of the endoplasmic reticulum resident proteome: Secreted ER Calcium Modulated Protein (SERCaMP) assay (AID 1508630). Also: % is scaled to controls: 0 for no effect and ±100 for the full control effect. The following applies: SH-SY5Y GLuc-SERCaMP (Gaussia luciferase released on ER calcium loss) secretion, thapsigargin, luminescence; series mostly up to 38.4 µM. Put shortly: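 GLuc-SERCaMP-expressing SH-SY5Y cells, pretreated 16 h with compound, are challenged with thapsigargin to empty ER calcium stores; after 4 h, coelenterazine is added directly to the medium and luminescence is imaged.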

Where [16] appears, read: measured here: cell count channel max response.
The mark [17] stands for this setting: measured here: lipid channel max response.

Sequence of 3',5'-cyclic-AMP phosphodiesterase 4B (Homo sapiens) (Q07343 whole entry, looked up): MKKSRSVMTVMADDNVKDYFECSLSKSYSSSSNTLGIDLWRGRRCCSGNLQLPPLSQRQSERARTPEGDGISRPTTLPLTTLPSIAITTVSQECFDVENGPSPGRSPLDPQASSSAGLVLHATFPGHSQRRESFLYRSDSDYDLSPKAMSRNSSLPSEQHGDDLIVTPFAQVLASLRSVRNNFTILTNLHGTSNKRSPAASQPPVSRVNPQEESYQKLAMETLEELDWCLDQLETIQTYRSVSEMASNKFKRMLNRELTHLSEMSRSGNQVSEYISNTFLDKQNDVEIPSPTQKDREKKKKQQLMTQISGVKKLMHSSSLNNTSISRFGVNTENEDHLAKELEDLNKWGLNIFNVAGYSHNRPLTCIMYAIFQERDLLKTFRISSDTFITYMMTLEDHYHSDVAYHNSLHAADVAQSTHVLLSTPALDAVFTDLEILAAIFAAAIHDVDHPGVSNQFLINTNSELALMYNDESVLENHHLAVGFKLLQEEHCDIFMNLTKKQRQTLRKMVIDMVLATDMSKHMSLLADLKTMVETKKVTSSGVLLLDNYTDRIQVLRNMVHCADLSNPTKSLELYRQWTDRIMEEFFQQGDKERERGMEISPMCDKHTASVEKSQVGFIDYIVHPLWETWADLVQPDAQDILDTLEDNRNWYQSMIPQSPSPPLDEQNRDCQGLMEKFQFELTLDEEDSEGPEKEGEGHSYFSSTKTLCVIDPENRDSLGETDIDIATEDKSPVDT
Sequence of Lysosomal acid glucosylceramidase (Homo sapiens) (P04062 whole entry, looked up): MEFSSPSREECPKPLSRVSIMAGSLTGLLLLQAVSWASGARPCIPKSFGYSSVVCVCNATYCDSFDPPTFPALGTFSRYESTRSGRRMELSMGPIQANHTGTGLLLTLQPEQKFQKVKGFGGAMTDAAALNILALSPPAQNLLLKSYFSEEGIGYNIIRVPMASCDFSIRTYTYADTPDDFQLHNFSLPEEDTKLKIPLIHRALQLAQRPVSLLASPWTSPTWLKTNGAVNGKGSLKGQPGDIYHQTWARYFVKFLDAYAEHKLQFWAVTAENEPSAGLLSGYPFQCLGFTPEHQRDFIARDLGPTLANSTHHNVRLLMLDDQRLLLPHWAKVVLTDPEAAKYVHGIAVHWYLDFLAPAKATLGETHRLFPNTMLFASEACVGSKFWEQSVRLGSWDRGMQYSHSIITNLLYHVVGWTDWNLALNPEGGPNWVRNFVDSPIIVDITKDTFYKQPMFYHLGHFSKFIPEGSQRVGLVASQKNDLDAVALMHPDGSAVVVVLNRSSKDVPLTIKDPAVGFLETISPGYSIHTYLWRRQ
Sequence of Ubiquitin carboxyl-terminal hydrolase 1 (Homo sapiens) (O94782 whole entry, looked up): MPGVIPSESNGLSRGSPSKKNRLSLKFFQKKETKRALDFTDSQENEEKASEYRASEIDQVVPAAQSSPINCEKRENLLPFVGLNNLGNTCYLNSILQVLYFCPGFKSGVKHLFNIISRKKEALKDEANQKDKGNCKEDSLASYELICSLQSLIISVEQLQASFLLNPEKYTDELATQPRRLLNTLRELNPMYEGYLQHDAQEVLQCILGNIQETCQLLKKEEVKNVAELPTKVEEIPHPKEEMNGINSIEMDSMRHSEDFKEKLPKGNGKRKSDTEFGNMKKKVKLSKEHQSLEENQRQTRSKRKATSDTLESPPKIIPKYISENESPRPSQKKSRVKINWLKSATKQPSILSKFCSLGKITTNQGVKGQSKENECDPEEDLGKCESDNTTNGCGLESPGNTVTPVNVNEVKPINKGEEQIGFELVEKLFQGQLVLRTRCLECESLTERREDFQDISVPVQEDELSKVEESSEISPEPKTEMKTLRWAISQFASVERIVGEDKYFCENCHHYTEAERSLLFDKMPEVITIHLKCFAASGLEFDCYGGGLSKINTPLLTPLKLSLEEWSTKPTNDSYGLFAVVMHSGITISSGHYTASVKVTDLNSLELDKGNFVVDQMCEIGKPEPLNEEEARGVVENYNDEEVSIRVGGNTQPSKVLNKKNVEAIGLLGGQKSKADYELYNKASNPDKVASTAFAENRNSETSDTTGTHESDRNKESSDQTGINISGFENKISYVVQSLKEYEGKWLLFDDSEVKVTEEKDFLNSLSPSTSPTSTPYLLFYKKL
Sequence of Cytochrome P450 1A2 (Homo sapiens) (P05177 whole entry, looked up): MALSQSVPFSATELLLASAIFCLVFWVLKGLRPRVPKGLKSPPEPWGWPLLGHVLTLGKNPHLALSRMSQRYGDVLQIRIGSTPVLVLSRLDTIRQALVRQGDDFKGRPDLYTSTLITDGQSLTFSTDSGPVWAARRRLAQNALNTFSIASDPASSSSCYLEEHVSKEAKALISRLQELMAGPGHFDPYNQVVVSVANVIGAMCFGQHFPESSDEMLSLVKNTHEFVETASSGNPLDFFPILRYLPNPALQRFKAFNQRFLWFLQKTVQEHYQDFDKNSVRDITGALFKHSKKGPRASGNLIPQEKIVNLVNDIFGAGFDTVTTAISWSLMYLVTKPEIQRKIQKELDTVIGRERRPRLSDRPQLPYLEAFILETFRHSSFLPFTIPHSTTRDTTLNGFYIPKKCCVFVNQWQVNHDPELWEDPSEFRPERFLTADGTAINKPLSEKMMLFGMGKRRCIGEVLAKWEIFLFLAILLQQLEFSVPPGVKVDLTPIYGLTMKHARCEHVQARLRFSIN
Sequence of Glucocorticoid receptor (Homo sapiens) (P04150 whole entry, looked up, the tested form may be a part): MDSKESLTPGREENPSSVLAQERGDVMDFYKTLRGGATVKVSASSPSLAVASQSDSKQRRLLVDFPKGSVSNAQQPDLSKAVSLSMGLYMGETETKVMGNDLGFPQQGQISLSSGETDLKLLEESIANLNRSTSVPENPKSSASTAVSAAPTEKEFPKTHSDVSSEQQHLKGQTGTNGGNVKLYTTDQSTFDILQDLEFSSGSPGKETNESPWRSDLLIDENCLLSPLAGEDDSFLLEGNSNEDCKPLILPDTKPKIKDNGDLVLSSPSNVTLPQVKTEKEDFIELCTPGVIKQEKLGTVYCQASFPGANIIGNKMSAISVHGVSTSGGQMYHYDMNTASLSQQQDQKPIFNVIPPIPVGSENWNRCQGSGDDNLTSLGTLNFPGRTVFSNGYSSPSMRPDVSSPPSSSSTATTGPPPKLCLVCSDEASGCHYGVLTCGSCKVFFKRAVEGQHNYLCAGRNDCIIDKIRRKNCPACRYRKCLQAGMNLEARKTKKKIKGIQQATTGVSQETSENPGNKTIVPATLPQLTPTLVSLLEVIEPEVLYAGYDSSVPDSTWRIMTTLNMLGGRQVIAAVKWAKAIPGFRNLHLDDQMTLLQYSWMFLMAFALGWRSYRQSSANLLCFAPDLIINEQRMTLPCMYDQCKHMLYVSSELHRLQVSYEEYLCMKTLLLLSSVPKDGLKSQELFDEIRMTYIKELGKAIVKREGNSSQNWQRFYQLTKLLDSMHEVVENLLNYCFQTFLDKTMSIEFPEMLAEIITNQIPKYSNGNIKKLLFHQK
Sequence of Cytochrome P450 3A4 (Homo sapiens) (P08684 whole entry, looked up): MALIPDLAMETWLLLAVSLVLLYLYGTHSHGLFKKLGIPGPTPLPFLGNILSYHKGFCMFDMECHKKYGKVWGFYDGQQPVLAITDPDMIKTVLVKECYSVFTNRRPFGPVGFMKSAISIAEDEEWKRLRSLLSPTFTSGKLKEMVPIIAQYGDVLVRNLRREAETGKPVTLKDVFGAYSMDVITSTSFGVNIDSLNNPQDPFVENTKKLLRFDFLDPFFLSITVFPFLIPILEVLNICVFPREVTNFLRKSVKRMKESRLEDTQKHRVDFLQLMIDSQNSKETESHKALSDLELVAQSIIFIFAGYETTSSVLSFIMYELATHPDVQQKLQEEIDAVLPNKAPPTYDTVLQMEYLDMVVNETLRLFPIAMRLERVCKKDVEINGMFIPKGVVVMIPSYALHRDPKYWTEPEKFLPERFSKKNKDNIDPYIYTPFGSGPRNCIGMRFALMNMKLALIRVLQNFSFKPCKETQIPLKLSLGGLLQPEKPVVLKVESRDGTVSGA

For the compound `Cc1cnc(CNc2ncncc2-c2ccccc2C(F)(F)F)cn1`, the figures for the Potency in [1], in [6] and in experiment [7] were > 11.4 µM (inactive), > 46 µM (inactive) and > 46 µM (inactive), respectively. For the same compound, the activity change, negative = inhibition was -6.17% (inactive) in experiment [2], 2.1% (inactive) in [4] and 7.68% (inactive) in experiment [13]. The Potency entry in experiment [3], in [9], in experiment [10], in experiment [14] and in experiment [15] was “inactive” each time. In addition, the activity, negative = inhibition in experiment [5] was -1.72% (inactive). Further, the compound was called inactive in [8], in experiment [11] and in experiment [12]. For the same compound, the max response was found to be 18.6% in [13] (setting [16]) and 28.1% in [13] (setting [17]).

For `CC(=O)NCCNc1nc(-c2ccccc2C(F)(F)F)nc2ccccc12`, the Potency is > 11.4 µM (inactive) in experiment [1], 15.8 µM (active) in experiment [3], > 46 µM (inactive) in experiment [6] and > 46 µM (inactive) in experiment [7]. For the same compound, the activity change, negative = inhibition in experiment [2] is 3.94% (inactive); in [4], 4.42% (inactive); in experiment [13], 9.13% (inactive). The activity, negative = inhibition in experiment [5] was -7.86% (inactive). The outcome in [8], in experiment [11] and in [12] was inactive. The Potency entry in experiment [9], in [10], in experiment [14] and in experiment [15] was “inactive” throughout. Also, the max response was 11.9% in [13] (setting [16]) and 23% in experiment [13] (setting [17]).

For `CN(C)c1ccnc(-c2ccccc2C(F)(F)F)n1`, the Potency in experiment [1] is > 11.4 µM (inactive); in [3], 7.94 µM (active); in [6] it was > 46 µM (inactive); in experiment [7] it was > 46 µM (inactive). Besides, the activity change, negative = inhibition in experiment [2] was 24.2% (inactive); in experiment [4] it was 6.88% (inactive); in experiment [13], 5.14% (inactive). Moreover, in [5], the activity, negative = inhibition was 1.29% (inactive). The result in experiment [8], in [11] and in experiment [12] was inactive. The Potency entry in experiment [9], in experiment [14] and in experiment [15] was “inactive” each time. For the same compound, the results for the max response in experiment [13] (setting [16]) and in experiment [13] (setting [17]) were 11.7% and 18.9%, respectively.
